Experiments:
Experiment in all cases: log2 ratio of Biotin-Ahx-Ub-VS probe labelling (fragment/DMSO); higher = less target engagement (more negative = stronger competition), active = hit call of the paper (q ≤ 0.05, log2 ratio ≤ -1)
Conditions in all cases: compound concentration: 200 uM; treatment time: 3 h
[1] = target: USP34 (UniProt Q70CQ2)
Outline: (§1)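 Labelling with Biotin-Ahx-Ub-VS (0.5 µM final, 1 h) followed a 3 h triplicate treatment of HEK293T lysate (495 µg per sample, Tris/CHAPS/IGEPAL buffer with protease inhibitors) with fragment at 200 µM or vehicle. Labelled DUBs were NeutrAvidin-enriched, digested with LysC and trypsin, and run by diaPASEF LC-MS/MS. The values, average log2 fragment/vehicle ratios by unpaired t-test, come from global-median-normalised Spectronaut label-free quantities. Proteins with ≥2 unique peptides were used.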

[2] = target: T1, USP36 (UniProt Q9P275)
T1 sequence (whole entry): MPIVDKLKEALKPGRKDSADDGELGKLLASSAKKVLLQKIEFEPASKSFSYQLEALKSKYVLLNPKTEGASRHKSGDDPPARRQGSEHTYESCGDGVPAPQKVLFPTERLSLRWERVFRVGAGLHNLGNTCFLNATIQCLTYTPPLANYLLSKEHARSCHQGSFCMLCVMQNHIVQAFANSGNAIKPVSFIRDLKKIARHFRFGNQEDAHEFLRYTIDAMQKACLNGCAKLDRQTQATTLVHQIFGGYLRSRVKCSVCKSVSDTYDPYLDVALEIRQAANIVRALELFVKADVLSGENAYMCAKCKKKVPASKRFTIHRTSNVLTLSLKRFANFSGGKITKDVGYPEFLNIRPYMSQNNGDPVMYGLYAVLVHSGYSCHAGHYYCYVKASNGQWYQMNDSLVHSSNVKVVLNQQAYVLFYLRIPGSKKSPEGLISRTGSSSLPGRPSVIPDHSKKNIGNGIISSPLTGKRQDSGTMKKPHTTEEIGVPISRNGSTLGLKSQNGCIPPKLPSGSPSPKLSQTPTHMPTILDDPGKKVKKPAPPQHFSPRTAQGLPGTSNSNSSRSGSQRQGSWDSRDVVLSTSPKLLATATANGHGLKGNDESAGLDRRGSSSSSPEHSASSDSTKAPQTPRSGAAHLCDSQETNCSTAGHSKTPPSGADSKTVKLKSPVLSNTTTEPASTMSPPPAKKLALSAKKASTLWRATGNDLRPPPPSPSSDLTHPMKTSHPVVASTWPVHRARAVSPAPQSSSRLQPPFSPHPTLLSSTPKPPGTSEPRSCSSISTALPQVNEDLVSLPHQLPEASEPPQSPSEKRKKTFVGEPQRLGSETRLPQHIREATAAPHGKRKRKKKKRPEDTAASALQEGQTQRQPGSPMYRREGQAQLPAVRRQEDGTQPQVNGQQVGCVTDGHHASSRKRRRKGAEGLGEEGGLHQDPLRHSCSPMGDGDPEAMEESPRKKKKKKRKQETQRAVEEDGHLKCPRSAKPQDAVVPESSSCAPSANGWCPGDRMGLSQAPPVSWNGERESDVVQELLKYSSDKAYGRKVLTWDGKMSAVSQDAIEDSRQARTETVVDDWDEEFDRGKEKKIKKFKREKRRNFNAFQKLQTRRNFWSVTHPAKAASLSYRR
Outline: as §1

[3] = target: T2, USP38 (UniProt Q8NB14)
T2 sequence (whole entry): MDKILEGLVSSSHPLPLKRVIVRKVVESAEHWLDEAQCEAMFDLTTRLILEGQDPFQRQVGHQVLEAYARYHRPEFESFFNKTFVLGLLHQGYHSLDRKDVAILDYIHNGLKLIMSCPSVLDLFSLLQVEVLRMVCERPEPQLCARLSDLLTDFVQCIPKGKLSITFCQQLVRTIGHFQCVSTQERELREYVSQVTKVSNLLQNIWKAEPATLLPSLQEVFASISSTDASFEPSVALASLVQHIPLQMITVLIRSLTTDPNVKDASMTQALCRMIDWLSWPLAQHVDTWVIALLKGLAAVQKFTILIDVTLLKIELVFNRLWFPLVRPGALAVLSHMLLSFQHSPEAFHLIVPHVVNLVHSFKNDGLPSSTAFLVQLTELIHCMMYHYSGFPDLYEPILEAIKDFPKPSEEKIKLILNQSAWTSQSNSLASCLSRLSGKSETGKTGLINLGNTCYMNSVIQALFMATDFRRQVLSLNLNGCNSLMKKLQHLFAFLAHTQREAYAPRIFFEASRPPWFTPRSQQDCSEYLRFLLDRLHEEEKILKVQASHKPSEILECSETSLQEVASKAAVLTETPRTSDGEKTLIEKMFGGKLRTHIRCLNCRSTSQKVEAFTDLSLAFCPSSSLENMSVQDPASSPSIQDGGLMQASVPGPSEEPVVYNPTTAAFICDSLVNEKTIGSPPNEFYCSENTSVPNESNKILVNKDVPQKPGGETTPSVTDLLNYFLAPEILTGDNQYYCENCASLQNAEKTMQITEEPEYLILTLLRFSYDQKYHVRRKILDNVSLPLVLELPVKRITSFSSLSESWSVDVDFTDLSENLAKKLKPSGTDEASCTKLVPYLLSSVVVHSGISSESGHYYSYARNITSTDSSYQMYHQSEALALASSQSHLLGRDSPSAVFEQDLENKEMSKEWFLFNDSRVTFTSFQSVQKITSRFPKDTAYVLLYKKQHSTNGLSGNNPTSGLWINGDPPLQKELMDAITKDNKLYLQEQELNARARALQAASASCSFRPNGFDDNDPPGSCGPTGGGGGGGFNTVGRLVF
Outline: as §1

[4] = target: T3, USP39 (UniProt Q53GS9)
T3 sequence (whole entry): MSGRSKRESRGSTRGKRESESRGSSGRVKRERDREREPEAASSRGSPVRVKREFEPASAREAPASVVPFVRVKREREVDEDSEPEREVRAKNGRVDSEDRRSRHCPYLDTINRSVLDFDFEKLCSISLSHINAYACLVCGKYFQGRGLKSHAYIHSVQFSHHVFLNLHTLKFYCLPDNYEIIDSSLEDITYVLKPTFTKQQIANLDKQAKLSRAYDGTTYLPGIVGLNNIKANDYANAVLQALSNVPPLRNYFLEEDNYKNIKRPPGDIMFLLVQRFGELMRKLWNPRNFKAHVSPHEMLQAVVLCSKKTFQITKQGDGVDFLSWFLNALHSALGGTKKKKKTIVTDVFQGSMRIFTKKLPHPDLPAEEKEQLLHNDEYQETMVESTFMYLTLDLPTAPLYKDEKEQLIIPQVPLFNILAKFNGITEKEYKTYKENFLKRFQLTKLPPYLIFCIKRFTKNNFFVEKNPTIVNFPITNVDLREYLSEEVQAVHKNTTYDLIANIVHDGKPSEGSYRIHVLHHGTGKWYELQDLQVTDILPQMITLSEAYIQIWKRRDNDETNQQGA
Outline: as §1

[5] = target: T4, USP4 (UniProt Q13107)
T4 sequence (whole entry): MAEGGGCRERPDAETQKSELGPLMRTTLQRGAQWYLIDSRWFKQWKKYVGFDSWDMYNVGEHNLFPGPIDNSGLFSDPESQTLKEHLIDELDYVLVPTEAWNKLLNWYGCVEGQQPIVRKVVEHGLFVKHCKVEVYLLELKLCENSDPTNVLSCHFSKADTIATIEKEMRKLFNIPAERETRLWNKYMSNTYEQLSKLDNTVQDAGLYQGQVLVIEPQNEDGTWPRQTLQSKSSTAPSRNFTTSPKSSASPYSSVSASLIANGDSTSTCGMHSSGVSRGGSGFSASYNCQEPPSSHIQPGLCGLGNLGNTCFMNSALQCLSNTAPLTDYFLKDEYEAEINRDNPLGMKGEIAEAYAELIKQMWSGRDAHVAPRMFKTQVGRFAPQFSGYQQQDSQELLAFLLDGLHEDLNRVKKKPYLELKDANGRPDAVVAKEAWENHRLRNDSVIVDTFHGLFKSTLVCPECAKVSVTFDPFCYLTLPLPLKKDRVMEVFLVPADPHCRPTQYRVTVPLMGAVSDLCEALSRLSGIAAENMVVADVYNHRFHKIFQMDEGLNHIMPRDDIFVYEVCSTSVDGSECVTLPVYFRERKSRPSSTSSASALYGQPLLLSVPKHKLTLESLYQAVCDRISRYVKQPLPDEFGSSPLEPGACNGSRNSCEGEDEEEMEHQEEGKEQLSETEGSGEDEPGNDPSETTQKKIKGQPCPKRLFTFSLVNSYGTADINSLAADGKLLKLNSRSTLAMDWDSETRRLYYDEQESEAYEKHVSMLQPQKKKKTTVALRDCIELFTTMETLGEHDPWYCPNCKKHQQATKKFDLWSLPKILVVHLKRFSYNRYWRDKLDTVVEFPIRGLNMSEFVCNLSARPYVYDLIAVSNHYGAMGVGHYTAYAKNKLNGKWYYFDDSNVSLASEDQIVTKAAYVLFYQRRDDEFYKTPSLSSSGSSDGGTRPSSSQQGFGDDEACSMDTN
Outline: as §1

Measured: log2 ratio of Biotin-Ahx-Ub-VS probe labelling

Chain of USP34 (Q70CQ2 whole entry, the tested form may be a part): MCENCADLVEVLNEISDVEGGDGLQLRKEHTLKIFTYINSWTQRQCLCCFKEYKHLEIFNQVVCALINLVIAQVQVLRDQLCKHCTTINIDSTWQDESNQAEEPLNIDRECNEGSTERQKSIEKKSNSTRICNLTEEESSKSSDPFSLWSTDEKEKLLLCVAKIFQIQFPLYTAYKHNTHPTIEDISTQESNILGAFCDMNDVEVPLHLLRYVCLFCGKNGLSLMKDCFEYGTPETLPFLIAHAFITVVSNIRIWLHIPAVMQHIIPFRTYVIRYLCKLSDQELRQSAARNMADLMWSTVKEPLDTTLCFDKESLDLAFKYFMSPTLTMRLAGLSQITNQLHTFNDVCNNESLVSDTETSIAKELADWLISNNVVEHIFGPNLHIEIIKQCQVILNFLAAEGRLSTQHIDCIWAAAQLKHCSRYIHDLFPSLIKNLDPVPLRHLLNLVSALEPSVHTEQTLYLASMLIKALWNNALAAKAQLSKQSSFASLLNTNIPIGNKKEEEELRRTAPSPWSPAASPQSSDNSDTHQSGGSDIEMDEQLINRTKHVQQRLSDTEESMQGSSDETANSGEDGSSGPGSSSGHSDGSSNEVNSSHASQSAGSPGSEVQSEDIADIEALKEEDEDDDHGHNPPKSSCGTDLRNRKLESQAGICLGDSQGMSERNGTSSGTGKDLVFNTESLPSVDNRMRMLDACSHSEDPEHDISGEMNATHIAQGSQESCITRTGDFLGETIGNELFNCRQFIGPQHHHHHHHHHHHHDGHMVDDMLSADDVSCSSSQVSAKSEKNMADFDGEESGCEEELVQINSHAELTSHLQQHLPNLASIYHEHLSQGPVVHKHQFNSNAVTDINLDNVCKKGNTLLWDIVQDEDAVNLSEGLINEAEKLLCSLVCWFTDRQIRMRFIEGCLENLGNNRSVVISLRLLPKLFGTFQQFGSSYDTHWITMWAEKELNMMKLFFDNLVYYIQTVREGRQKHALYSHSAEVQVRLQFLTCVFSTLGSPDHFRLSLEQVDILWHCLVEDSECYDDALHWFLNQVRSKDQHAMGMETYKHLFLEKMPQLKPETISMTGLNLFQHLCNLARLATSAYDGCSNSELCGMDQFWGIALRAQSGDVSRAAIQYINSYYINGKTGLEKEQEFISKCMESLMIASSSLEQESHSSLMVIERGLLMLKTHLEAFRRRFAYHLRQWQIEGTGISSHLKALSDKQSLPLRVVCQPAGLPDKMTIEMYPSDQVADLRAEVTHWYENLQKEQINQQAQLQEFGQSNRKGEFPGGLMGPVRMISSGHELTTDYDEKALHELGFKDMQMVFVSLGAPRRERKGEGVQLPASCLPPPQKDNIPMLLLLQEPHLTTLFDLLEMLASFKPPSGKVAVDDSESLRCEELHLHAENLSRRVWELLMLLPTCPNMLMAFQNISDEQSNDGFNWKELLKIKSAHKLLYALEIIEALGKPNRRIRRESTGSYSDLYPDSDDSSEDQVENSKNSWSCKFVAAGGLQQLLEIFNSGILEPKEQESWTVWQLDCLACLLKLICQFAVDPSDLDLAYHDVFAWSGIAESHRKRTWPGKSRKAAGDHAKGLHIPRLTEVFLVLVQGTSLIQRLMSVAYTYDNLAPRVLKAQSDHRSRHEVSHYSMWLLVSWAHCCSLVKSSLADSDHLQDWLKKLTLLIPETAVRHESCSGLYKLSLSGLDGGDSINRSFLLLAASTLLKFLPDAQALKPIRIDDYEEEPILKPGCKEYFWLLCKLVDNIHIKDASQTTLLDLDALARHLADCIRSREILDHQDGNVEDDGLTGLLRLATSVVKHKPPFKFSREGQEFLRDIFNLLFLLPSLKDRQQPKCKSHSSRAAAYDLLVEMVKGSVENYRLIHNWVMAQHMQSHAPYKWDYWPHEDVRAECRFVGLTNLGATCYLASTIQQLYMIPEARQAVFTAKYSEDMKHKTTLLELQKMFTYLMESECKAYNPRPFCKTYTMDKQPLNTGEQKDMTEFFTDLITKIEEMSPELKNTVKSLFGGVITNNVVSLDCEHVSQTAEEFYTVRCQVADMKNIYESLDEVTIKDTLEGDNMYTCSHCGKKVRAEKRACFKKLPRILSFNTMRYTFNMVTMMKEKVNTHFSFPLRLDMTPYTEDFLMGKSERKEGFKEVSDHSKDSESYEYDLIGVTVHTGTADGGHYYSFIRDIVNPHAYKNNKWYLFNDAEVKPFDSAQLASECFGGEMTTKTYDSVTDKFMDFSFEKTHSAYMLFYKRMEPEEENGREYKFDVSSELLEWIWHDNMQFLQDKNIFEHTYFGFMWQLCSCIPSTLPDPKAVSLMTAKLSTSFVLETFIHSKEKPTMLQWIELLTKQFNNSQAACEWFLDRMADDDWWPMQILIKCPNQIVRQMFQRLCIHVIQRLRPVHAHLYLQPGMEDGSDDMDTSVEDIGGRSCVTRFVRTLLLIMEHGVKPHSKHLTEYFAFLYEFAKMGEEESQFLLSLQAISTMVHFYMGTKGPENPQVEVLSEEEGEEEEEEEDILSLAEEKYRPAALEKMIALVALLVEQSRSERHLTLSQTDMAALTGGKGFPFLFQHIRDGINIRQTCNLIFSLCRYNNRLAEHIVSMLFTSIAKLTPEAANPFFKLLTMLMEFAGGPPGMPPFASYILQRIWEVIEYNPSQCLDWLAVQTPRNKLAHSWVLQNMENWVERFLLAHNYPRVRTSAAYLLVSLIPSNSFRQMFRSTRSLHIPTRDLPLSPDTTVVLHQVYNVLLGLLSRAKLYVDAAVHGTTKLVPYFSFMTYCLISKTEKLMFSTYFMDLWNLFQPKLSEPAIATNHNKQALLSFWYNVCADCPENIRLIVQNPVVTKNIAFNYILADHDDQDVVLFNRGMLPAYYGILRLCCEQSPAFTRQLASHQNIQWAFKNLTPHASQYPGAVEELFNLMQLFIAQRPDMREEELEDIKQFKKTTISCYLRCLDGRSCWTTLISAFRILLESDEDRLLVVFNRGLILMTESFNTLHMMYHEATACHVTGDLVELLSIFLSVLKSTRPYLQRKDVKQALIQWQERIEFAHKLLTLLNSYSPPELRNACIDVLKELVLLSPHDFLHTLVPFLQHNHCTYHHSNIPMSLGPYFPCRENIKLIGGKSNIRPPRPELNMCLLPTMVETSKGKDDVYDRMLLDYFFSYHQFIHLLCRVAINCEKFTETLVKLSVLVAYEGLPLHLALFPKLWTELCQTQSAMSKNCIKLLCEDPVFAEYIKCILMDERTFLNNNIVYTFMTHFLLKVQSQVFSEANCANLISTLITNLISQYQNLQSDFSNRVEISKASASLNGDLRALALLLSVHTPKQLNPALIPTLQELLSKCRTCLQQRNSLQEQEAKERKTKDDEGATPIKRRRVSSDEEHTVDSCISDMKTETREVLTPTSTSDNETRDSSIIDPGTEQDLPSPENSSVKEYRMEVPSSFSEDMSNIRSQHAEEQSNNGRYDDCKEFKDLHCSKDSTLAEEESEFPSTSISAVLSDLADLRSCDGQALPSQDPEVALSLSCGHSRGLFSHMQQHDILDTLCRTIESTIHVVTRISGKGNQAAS

O=C(CCl)Nc1ccc2c(c1)OC(F)(F)O2
inactive: [1] -0.119 | [2] 0.029 | [3] 0.122 | [4] 0.433 | [5] 0.0436
